# Most compounds without a hit are left out; they make up all but 5.1% or so of the library.
# S1P4 ag: agonists of human S1P4 receptor; S1P4-expressing cell line, agonist reporter assay; AID 1509; hit rate 0.35% among 220,000; activation, % at 4.98 µM; in the data active means activation above about 11%;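 further: 0% = DMSO vehicle and 100% = reference agonist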
# ROMK mod: modulators of human ROMK potassium channel. P48048. Tet-inducible ROMK, thallium flux fluorescence; actives lie on both sides. B-score at 10 µM. hit rate 2% among 130,000. AID 1918;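 active means signal ratio slope over the read window, or its plate-corrected B-score, at least 3 SD from the plate mean, either direction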;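 further: B-score of the F/F0 ratio slope over 7 to 12 s after thallium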
# S1P3 antag: S1P3 (human) receptor antagonism | Q99500 | CHO S1P3 NFAT-BLA reporter, FRET fluorescence, antagonist mode | inhibition, % at 4.98 µM | hit rate 0.27% among 170,000 | AID 485;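 active means inhibition above the plate cutoff, the mean inhibition of test wells on that plate plus 3 SD, cut at about 28% in these data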;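 further: cells challenged with S1P at its EC80 of 0.8 µM; blue over green emission ratio from cleaved BLA substrate after 4 h stimulation; 0% = S1P-stimulated wells and 100% = unstimulated DMSO-only wells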
# Target sequence (Q99500 whole entry, looked up): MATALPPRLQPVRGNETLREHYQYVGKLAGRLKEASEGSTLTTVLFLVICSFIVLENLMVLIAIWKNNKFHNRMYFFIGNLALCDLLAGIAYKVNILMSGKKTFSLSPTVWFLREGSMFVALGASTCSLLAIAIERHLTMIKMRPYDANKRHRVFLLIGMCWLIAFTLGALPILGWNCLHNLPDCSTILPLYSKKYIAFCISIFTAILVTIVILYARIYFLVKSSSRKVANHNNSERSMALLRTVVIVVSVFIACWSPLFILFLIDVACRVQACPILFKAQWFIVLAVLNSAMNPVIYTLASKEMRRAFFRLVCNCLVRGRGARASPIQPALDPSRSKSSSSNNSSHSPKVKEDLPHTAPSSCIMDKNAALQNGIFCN
# S1P4 antag: antagonists of human S1P4 receptor. S1P4-expressing cells, antagonist mode, reporter read-out. inhibition, % at 4.98 µM. hit rate 0.26% among 220,000. AID 1510; in the data active means inhibition above about 29%;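 further: 0% = wells stimulated with agonist and 100% = vehicle wells without agonist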
# Cl transport mod: KCC2 (human) Cl- transport modulation; Q9H2X9; KCC2 cells, thallium flux FluoZin-2 fluorescence; B-score of Tl+ flux slope (higher = more flux/activation; lower = inhibition) at 10 µM; hit rate 2.2% among 190,000; AID 1456;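 active means thallium flux slope and its plate-corrected score both differing from the plate sample mean at a set confidence after two filtering rounds, in either direction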;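 further: slope of fluorescence scaled to starting intensity during 10 to 20 s after thallium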
# RAM inhibit: blocks the yeast RAM network; inhibition, % at 50 µM; AID 868; hit rate 1.8% among 190,000; S. cerevisiae dse1pr::URA3 reporter, 5-FOA growth OD615, 2 d; analog-sensitive cbk1-as2 kinase mutant strain;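 active means inhibition above a set limit, 3 SD over mean compound inhibition, cut at about 8.4% in these data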;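 further: 0% = DMSO-only wells with no growth and 100% = 10 µM 1-NA-PP1 full growth; inhibition rescues growth on 5-FOA so higher OD means more RAM inhibition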
# S1P4 antag cf: confirmation of human S1P4 receptor antagonists; shares compounds with S1P4 antag; S1P4-expressing cell line, antagonist mode, reporter read-out; inhibition, % at 4.98 µM; hit rate 71% among 520; in the data active means inhibition above about 30%
# S1P1 antagonist: blocks human S1P1, counter-screen for S1P4 antagonists | shares compounds with S1P4 antag | cell-based S1P1 antagonist counterscreen, inhibition | inhibition, % at 4.98 µM | hit rate 37% among 520; in the data active means inhibition above about 40%;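 further: receptor stimulated with S1P near its EC80; 0% = agonist stimulated wells and 100% = vehicle only wells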
# * marks the source's active call; other numbers are inactive results; / = not tested or not shown.
SMILES,S1P4 ag,ROMK mod,S1P3 antag,S1P4 antag,Cl transport mod,RAM inhibit,S1P4 antag cf,S1P1 antagonist
CC(C)CC(=O)N/C(N)=N/c1nc2ccccc2o1,-1,/,6,-7,-0.17,/,/,/
O=c1c(-c2n[nH]c(=S)o2)cccn1Cc1ccccc1,1,0.98,-8,5,0.0088,2,/,/
Cc1ccc(-c2nc(NC(=O)c3ccc(S(=O)(=O)N(CCC#N)CCC#N)cc3)sc2-c2ccccc2)cc1,1,0.49,6,-23,0.0055,4,/,/
c1cnc(Oc2ccc(-c3nnco3)cc2)cn1,1,/,-33,37*,0.66,1,4,27
Cc1cc(C)c([N+](=O)[O-])cc1NCC(=O)N1CCN(c2ccccc2)CC1,-1,0.93,7,38*,0.43,5,-5,-9
O=C(Cn1ncc(Cl)c(Cl)c1=O)N1CCOCC1,-4,0.77,-5,44*,-0.0092,0,60*,27
O=C1c2cccc3c([N+](=O)[O-])ccc(c23)C(=O)N1c1ccccn1,-3,-1.8,/,105*,-0.61,1,113*,151*
O=C1C(Cl)=C(Nc2ccc3cn[nH]c3c2)C(=O)c2ccccc21,1,/,9,62*,/,/,95*,91*
CCOC(=O)/C(=C\c1ccc(OC(F)F)cc1)C1=Nn2c(nnc2-c2ccc(Cl)cc2)SC1,0,/,1,31*,-0.54,3,119*,87*
COc1ccc(C(=O)NCc2ccc3c(c2)CCO3)cc1,2,/,9,0,0.3,/,/,/
O=C(CSc1ncn[nH]1)Nc1cc(S(=O)(=O)N2CCCC2)ccc1Cl,1,-0.74,-23,-7,0.1,2,/,/
O=C(CCCSc1nc2ccccc2c(=O)[nH]1)c1ccc(F)cc1,1,-0.0085,-1,6,-0.013,5,/,/
COc1ccc(OC)c(NC=C2C(=O)OC3(CCCCC3)OC2=O)c1,4,/,-16,32*,-0.024,-1,-19,-3
CCOC(=O)COc1ccc(S(=O)(=O)N2CCN(c3ccccc3F)CC2)cc1,-4,/,-6,36*,-0.45,7,26,-21
CCn1c(=O)c([N+](=O)[O-])c(NCCN(C)C)c2ccccc21,0,0.079,-30,6,-0.8,0,/,/
Cc1ccccc1NC(=O)N1CCc2ccccc2C1,1,0.068,-7,32*,-0.42,1,80*,-7
Cc1cc(NC(=O)CSc2nnc(-c3ccc(Br)o3)n2Cc2ccccc2)no1,1,/,/,-9,-1.7,4,/,/
Cc1c(C)n(C)c2ccc(C(=O)Nc3cccc4ccccc34)cc12,-3,/,/,44*,-2.7,5,46*,12
Cc1cccc(C)c1NC(=O)COC(=O)c1nonc1N,1,/,4,29*,1.4,0,-7,10
CCCCNC(=O)Cc1cc(=O)[nH]c(=O)[nH]1,0,/,-20,7,1.1,1,/,/
O=C(/C=C/c1c(F)cccc1Cl)c1ccc(O)cc1,-1,/,1,42*,-1.3,/,62*,17
NS(=O)(=O)c1ccc(Sc2nc3ccccc3s2)c([N+](=O)[O-])c1,4,/,-2,4,-0.89,/,/,/
O=C(NCc1cccnc1)C(=O)N/N=C/c1ccc([N+](=O)[O-])cc1,1,-0.11,-12,30*,-0.19,3,10,4
Cc1[nH]nc2c1C(c1ccsc1)C1=C(CC(C)(C)CC1=O)N2 (stereo not given),1,-0.28,-8,-1,/,1,/,/
COc1ccc(CN(C)C(=O)c2cnc(OC)cc2C(F)(F)F)c(OC)c1,1,/,-1,9,-0.23,/,/,/
CCOC(=O)c1ccc(Nc2ncnc3ccccc23)cc1,1,0.41,6,-26,-0.89,1,/,/
O=c1cc(O)c2c(=O)n(Cc3ccccc3)c3ccccc3c2o1,3,0.095,4,89*,-1.2,4,-7,15
O=C1CCN(S(=O)(=O)c2ccc(Cl)cc2)CCN1,1,/,-4,-16,0.012,/,/,/
